Values joined by “and” are separate entries in the source; they are usually repeats but may differ in a detail not shown here. Equal entries are not always repeated. Records with an inconclusive call do not appear. Where a call stands in place of a potency, no number is given. Where a structure was tested more than once in an assay, its records may differ in their call. Active and inactive are the calls of the source. Unless noted, calls follow the shape of the full dose curve.

5-hydroxytryptamine receptor 2A (Homo sapiens), sequence (P28223 whole entry, looked up): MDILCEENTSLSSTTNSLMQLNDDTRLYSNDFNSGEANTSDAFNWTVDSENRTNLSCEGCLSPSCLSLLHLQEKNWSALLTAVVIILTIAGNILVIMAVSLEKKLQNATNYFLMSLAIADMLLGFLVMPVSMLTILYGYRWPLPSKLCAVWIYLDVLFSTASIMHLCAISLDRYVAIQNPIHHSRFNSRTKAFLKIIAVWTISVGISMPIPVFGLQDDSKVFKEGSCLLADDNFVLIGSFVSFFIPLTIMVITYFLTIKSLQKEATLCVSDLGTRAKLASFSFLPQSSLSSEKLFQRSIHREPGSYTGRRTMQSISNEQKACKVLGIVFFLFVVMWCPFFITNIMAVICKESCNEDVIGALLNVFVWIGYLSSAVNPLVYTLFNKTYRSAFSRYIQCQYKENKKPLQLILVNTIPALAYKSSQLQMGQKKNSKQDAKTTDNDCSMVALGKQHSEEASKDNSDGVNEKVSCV

System in the first assay: not listed separately
Kind of assay: p53 small molecule agonists, cell-based qHTS assay: qHTS cell viability counter screen (AID 1963581). Also: nearly all actives have a fitted effect of over 45% in size. Also: potency is read from the fitted curve at half-maximal effect. To be noted: p53RE-bla HCT-116 viability, ATP luminescence, 16 h; series mostly up to 66 µM. In a few lines:
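In the same plates used for the p53 bla reporter, HCT-116 cells given compounds for 16 h at 37 C received CellTiter-Glo; luminescence was recorded 30 min later at room temperature.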
For `N#Cc1ccccc1`, the Potency entry was “inactive”.

`C=C(CC(=O)O)C(=O)O`: the Potency entry was “inactive”.

Consider `O=C(OCC1CCC2OC2C1)C1CCC2OC2C1` (stereo not given), for which the Potency result is “inactive”.

For the molecule `CC(=O)NS(=O)(=O)c1ccc(N)cc1`, the Potency result is “inactive”.

As for `Cc1cc(CC(=O)O)n(C)c1C(=O)c1ccc(Cl)cc1`, the Potency result was “inactive”.

`CCCCNS(=O)(=O)c1ccccc1`: the Potency result was “inactive”.

As for `Cc1cc(C)c(O)c(C)c1`, the Potency entry was “inactive”.

On to `Nc1ccc(S(=O)(=O)Nc2cnc3ccccc3n2)cc1`, for which the Potency entry was “inactive”.

`COC(=O)[C@H]1[C@H]2C[C@@H]3c4[nH]c5cc(OC)ccc5c4CCN3C[C@H]2C[C@@H](OC(=O)c2cc(OC)c(OC)c(OC)c2)[C@@H]1OC`: the Potency result is “inactive”.

Regarding `CN(C)c1ccc(C(=C2C=CC(=[N+](C)C)C=C2)c2ccccc2)cc1`, the Potency was 4.08 µM (active) and 3.97 µM (active).

`c1ccc2cc(Nc3ccc(Nc4ccc5ccccc5c4)cc3)ccc2c1`: the Potency entry is “inactive”.

For `COCCc1ccc(OCC(O)CNC(C)C)cc1` (stereo not given), the Potency result is “inactive”.

Take `CC(=O)N[C@@H](CS)C(=O)O`: the Potency entry is “inactive”.

For the molecule `OCC1CCCO1` (stereo not given), the Potency result is “inactive”.

For `CC(=O)OCc1ccc2c(c1)OCO2`, the Potency result was “inactive”.

`Cc1cc(C)c(C)cc1C`: the Potency entry is “inactive”.

Turning to `Oc1c(Cl)cc(Cl)c(Cl)c1Cl`, the Potency result was “inactive”.

With `CC1(C)C(=O)N(Cl)C(=O)N1Cl`, the Potency entry was “inactive”.

In the case of `Cc1ccc(C)c(O)c1`, the Potency entry is “inactive”.

Regarding `NC(N)=S`, the Potency entry is “inactive”.

For the molecule `OCCOCCOCCOCCO`, the Potency result is “inactive”.

As for `O=c1cc[nH]c(=S)[nH]1`, the Potency entry was “inactive”.

As for `CCCCCCCCCCCCCC(=O)O`, the Potency result is “inactive”.

With `O=S(=O)(O)c1ccc2cc(O)ccc2c1`, the Potency result was “inactive”.

As for `Oc1ccc(Cc2ccccc2O)cc1`, the Potency result was “inactive”.

Turning to `ClC1=C(Cl)C(Cl)(Cl)C(Cl)=C1Cl`, the Potency result is “inactive”.

Turning to `CC1(C)[C@@H]2CC[C@@]1(C)C(=O)C2`, the Potency entry is “inactive”.

Take `CCOC(=O)CC(=O)OCC`: the Potency result was “inactive”.

As to `CCCCOCCOCCOC(C)=O`, the Potency result is “inactive”.

In the case of `CCn1c2ccccc2c2cc(N)ccc21`, the Potency result was “inactive”.

For `CC(=O)CC(=O)N(C)C`, the Potency result was “inactive”.

Consider `C=CCCCCCCCCCC`, for which the Potency result is “inactive”.

For `CCCCCNCCCCC`, the Potency entry was “inactive”.

`O=C(CC(C(=O)OC1CCCCC1)S(=O)(=O)O)OC1CCCCC1` (stereo not given): the Potency entry is “inactive”.

Consider `CN(C)CCOC(=O)COc1ccc(Cl)cc1`, for which the Potency result is “inactive”.

Take `CCCN(CCC)C(=O)SCC`: the Potency entry was “inactive”.

System in another assay: not listed separately
As to the kind of experiment: p53 small molecule agonists, cell-based qHTS assay (AID 1963582; active = well fitted activation curve with a large enough effect in the signal ratio in the repeat runs, not every such curve was filed as active; the % refers to the signal ratio). As to conditions: HCT-116 p53RE-bla reporter, beta-lactamase FRET ratio, 16 h; series mostly up to 66 µM. The procedure, abridged: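 Compounds are pin-transferred in DMSO onto p53RE-bla cells and incubated 16 h at 37 C. The B/G FRET beta-lactamase substrate is then applied for 2 h at RT and fluorescence recorded.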
(qHTS replaces the single test concentration by a dilution series.)
Consider `N#Cc1ccccc1`, for which the Potency result is “inactive”.

With `C=C(CC(=O)O)C(=O)O`, the Potency entry is “inactive”.

For `CC(=O)NS(=O)(=O)c1ccc(N)cc1`, the Potency result was “inactive”.

As for `Cc1cc(CC(=O)O)n(C)c1C(=O)c1ccc(Cl)cc1`, the Potency entry is “inactive”.

Take `C[C@]12C=CC(=O)C=C1CC[C@H]1[C@@H]3C[C@@H](O)[C@](O)(C(=O)CO)[C@@]3(C)C[C@H](O)[C@@]12F`: the Potency entry was “inactive”.

As to `Cc1cc(C)c(O)c(C)c1`, the Potency result was “inactive”.

`Nc1ccc(S(=O)(=O)Nc2cnc3ccccc3n2)cc1`: the Potency result is “inactive”.

Take `COC(=O)[C@H]1[C@H]2C[C@@H]3c4[nH]c5cc(OC)ccc5c4CCN3C[C@H]2C[C@@H](OC(=O)c2cc(OC)c(OC)c(OC)c2)[C@@H]1OC`: the Potency entry is “inactive”.

As for `c1ccc2cc(Nc3ccc(Nc4ccc5ccccc5c4)cc3)ccc2c1`, the Potency entry was “inactive”.

In the case of `COCCc1ccc(OCC(O)CNC(C)C)cc1` (stereo not given), the Potency result is “inactive”.

For the molecule `COc1ccc([C@@H]2CC(=O)c3c(O)cc(O[C@@H]4O[C@H](CO[C@@H]5O[C@@H](C)[C@H](O)[C@@H](O)[C@H]5O)[C@@H](O)[C@H](O)[C@H]4O)cc3O2)cc1OC`, the Potency result is “inactive”.

For the molecule `CC(=O)N[C@@H](CS)C(=O)O`, the Potency result was “inactive”.

In the case of `OCC1CCCO1` (stereo not given), the Potency entry is “inactive”.

Take `CC(=O)OCc1ccc2c(c1)OCO2`: the Potency entry was “inactive”.

`Cc1cc(C)c(C)cc1C`: the Potency result is “inactive”.

For `CC1(C)C(=O)N(Cl)C(=O)N1Cl`, the Potency entry was “inactive”.

Turning to `Cc1ccc(C)c(O)c1`, the Potency result is “inactive”.

Regarding `NC(N)=S`, the Potency entry was “inactive”.

As for `CCCCCCCCCCO`, the Potency entry is “inactive”.

Regarding `OCCOCCOCCOCCO`, the Potency entry was “inactive”.

Regarding `O=c1cc[nH]c(=S)[nH]1`, the Potency entry was “inactive”.

Regarding `CCCCCCCCCCCCCC(=O)O`, the Potency result was “inactive”.

With `O=S(=O)(O)c1ccc2cc(O)ccc2c1`, the Potency entry was “inactive”.

Turning to `Oc1ccc(Cc2ccccc2O)cc1`, the Potency result is “inactive”.

On to `ClC1=C(Cl)C(Cl)(Cl)C(Cl)=C1Cl`, for which the Potency result was “inactive”.

On to `CC1(C)[C@@H]2CC[C@@]1(C)C(=O)C2`, for which the Potency result is “inactive”.

As for `CCOC(=O)CC(=O)OCC`, the Potency result is “inactive”.

`CCCCOCCOCCOC(C)=O`: the Potency entry was “inactive”.

As for `CCn1c2ccccc2c2cc(N)ccc21`, the Potency entry was “inactive”.

Regarding `CC(=O)CC(=O)N(C)C`, the Potency result was “inactive”.

Turning to `C=CCCCCCCCCCC`, the Potency result is “inactive”.

For the molecule `CC1=C(/C=C/C(C)=C/C=C/C(C)=C/C(=O)O)C(C)(C)CCC1`, the Potency entry is “inactive”.

For `CCCCCNCCCCC`, the Potency result was “inactive”.

`O=C(CC(C(=O)OC1CCCCC1)S(=O)(=O)O)OC1CCCCC1` (stereo not given): the Potency entry is “inactive”.

For the molecule `CN(C)CCOC(=O)COc1ccc(Cl)cc1`, the Potency entry was “inactive”.

On to `CCCN(CCC)C(=O)SCC`, for which the Potency entry was “inactive”.

Another assay deals with 5-hydroxytryptamine receptor 2A (Homo sapiens) (UniProt P28223). As to the kind of experiment: 5-hydroxytryptamine receptor 2A (HTR2A) small molecule antagonists, cell-based qHTS assay (AID 1963586). Also: nearly all actives have a fitted effect of over 45% in size. Also: potency is read from the fitted curve at half-maximal effect. As to conditions: HTR2A-CHO cells, DOI-induced calcium flux, fluorescence; series mostly up to 61.5 µM. In a few lines:
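Antagonist-mode intracellular calcium assay: DOI (4 nM) added after 5 min compound pre-incubation at room temperature to dye-loaded HTR2A-CHO cells. Fluorescence followed for 3 min, sampled every second.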
In the case of `N#Cc1ccccc1`, the Potency result was “inactive”.

As for `C=C(CC(=O)O)C(=O)O`, the Potency result is “inactive”.

In the case of `O=C(OCC1CCC2OC2C1)C1CCC2OC2C1` (stereo not given), the Potency result is “inactive”.

Regarding `CC(=O)NS(=O)(=O)c1ccc(N)cc1`, the Potency entry is “inactive”.

`Cc1cc(CC(=O)O)n(C)c1C(=O)c1ccc(Cl)cc1`: the Potency entry was “inactive”.

For the molecule `CCCCNS(=O)(=O)c1ccccc1`, the Potency result was “inactive”.

Take `Cc1cc(C)c(O)c(C)c1`: the Potency result was “inactive”.

In the case of `Nc1ccc(S(=O)(=O)Nc2cnc3ccccc3n2)cc1`, the Potency entry was “inactive”.

As to `c1ccc2cc(Nc3ccc(Nc4ccc5ccccc5c4)cc3)ccc2c1`, the Potency entry is “inactive”.

For the molecule `COc1ccc([C@@H]2CC(=O)c3c(O)cc(O[C@@H]4O[C@H](CO[C@@H]5O[C@@H](C)[C@H](O)[C@@H](O)[C@H]5O)[C@@H](O)[C@H](O)[C@H]4O)cc3O2)cc1OC`, the Potency entry is “inactive”.

Regarding `CC(=O)N[C@@H](CS)C(=O)O`, the Potency entry is “inactive”.

As for `OCC1CCCO1` (stereo not given), the Potency entry is “inactive”.

Regarding `CC(=O)OCc1ccc2c(c1)OCO2`, the Potency result is “inactive”.

`Cc1cc(C)c(C)cc1C`: the Potency entry was “inactive”.

On to `Oc1c(Cl)cc(Cl)c(Cl)c1Cl`, for which the Potency entry was “inactive”.

Regarding `CC1(C)C(=O)N(Cl)C(=O)N1Cl`, the Potency result was “inactive”.

`Cc1ccc(C)c(O)c1`: the Potency result was “inactive”.

Consider `NC(N)=S`, for which the Potency entry was “inactive and 37.5 µM (active)”.

As for `CCCCCCCCCCO`, the Potency entry was “inactive”.

As for `OCCOCCOCCOCCO`, the Potency entry was “inactive”.

In the case of `O=c1cc[nH]c(=S)[nH]1`, the Potency entry was “inactive”.

Take `CCCCCCCCCCCCCC(=O)O`: the Potency entry was “inactive”.

As to `O=S(=O)(O)c1ccc2cc(O)ccc2c1`, the Potency entry is “inactive”.

For the molecule `Oc1ccc(Cc2ccccc2O)cc1`, the Potency entry was “inactive”.

For the molecule `CCOC(=O)CC(=O)OCC`, the Potency result is “inactive”.

Turning to `CCCCOCCOCCOC(C)=O`, the Potency result was “inactive”.

With `CCn1c2ccccc2c2cc(N)ccc21`, the Potency entry was “inactive”.

In the case of `CC(=O)CC(=O)N(C)C`, the Potency entry was “inactive”.

As to `C=CCCCCCCCCCC`, the Potency result was “inactive”.

On to `CCCCCNCCCCC`, for which the Potency result was “inactive”.

Regarding `O=C(CC(C(=O)OC1CCCCC1)S(=O)(=O)O)OC1CCCCC1` (stereo not given), the Potency result was “inactive”.

In the case of `CN(C)CCOC(=O)COc1ccc(Cl)cc1`, the Potency entry was “inactive”.

With `CCCN(CCC)C(=O)SCC`, the Potency result was “inactive”.
